We go through five compounds from PubChem BioAssay.

Results filed as inconclusive are left out. Activity calls are given as the source filed them. Cut-off read from the data, not from the text of the source, unless noted: active = percent of DMSO control GFP below about 86%; inactive = the rest, inconclusive results apart.

A short description of experiment [1]: rapamycin-like changes in RPL19A-GFP expression – cell-based, S. cerevisiae, multiplex flow cytometry, primary screen (AID 1862).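 Note: lower values mimic rapamycin by blocking the RPL19A rise seen in DMSO cells.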 To be noted: S. cerevisiae RPL19A-GFP strain, flow cytometry fluorescence, 3 h; at 10 µM; stronger effect = lower value. A general note: In flow cytometry, cells or beads pass a laser one at a time.
Experiment [2] in a line: TOR pathway GLN3 branch reporter MEP2-GFP changes – S. cerevisiae, multiplex flow cytometry, primary screen (AID 1867;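 active = GFP response, as percent of the DMSO control, above the screen-wide mean plus 3 SD, about 139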;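 note: median GFP channel fluorescence of barcode-gated MEP2-GFP cells measured by flow cytometry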). To be noted: S. cerevisiae MEP2-GFP strain, 3 h, at 10 µM, stronger effect = higher value, 100% means same as DMSO wells.
Experiment [3] is described as follows: TOR pathway RTG branch CIT2 reporter changes – S. cerevisiae, GFP fusion, multiplex flow cytometry, primary screen (AID 1870;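 active = percent response above a set limit, the screen-wide mean plus 3 SD, cut at about 130% in these data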;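 note: barcoded CIT2-GFP strain pooled with four other GFP strains with rapamycin as positive control; median GFP fluorescence per well over plate mean of DMSO wells so 100% = DMSO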). To be noted: S. cerevisiae CIT2-GFP expression, 3 h, at 10 µM, stronger effect = higher value.
Experiment [4] can be described thus: TOR pathway LAP4-GFP level changes – S. cerevisiae, multiplex flow cytometry, primary screen (AID 1873;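 active = GFP signal, as percent of the solvent control, above the screen mean plus 3 SD, about 149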). Conditions: S. cerevisiae LAP4-GFP expression, 3 h, at 10 µM, stronger effect = higher value.
Experiment [5] can be described thus: yeast AGP1-GFP level changes, GLN3 branch – cell-based, multiplex flow cytometry, S. cerevisiae, primary screen (AID 1887;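 active = GFP signal above the screen-wide mean plus 3 SD, that is over about 124.5% of the solvent control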;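 note: AGP1-GFP fusion strain of S. cerevisiae within a five-strain barcoded multiplex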). To be noted: 3 h, at 10 µM, stronger effect = higher value.
A short description of experiment [6]: reduced mouse 2C T cell binding to pMHC/ICAM-1 vesicles – MLPCN validation set, flow cytometry, LFA-1/ICAM-1 modulator project, pilot screen (AID 2523;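 active = response below a set limit, under 55% cells CD8-positive and vesicle-bound, and CD8 cells' 90th-percentile brightness under 279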;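 for vesicle binding response: mean PE anti-B7-1 fluorescence of CD8+ cells relative to row control; 100% = QL9-loaded vesicles with DMSO vehicle in the same plate row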). Conditions: 2C mouse CD8+ T cells, at 7 µM, stronger effect = lower value; double positive events: measured here: CD8+/vesicle+ event percentage.
Experiment [7] concerns the target Integrin beta-1 (Homo sapiens) + Integrin alpha-4 (Homo sapiens) (UniProt P13612+P05556). As to the kind of experiment: alpha4beta1 integrin LIBS antibody binding reduction – U937 cells, HUTS-21 mAb, flow cytometry, validation set, VLA-4 allosteric modulator project, pilot screen (AID 2674;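 active = inhibition above 50%, about 3 SD of the validation set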;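 note: antibody binding induced by the VLA-4 ligand LDV present at three times its Kd; 0% = LDV ligand with antibody and no compound and 100% = antibody without LDV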). Conditions: HUTS-21 LIBS mAb binding, at 6.7 µM, stronger effect = higher value, binding induced by LDV ligand.

Experiment [8] in a line: calorie-restriction mimetic ROS inhibitors, yeast – validation compound set, pilot screen (AID 2706;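 active = superoxide response below 65% of plate, a cut near 3 SD across the whole screen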;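 note: yeast exposed to compound for one week at 30 degrees C before staining; 100% = mean of all compound wells on the same plate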). Conditions: S. cerevisiae aging, superoxide DHE fluorescence; at 10 µM; stronger effect = lower value.
Experiment [9] deals with Beta-adrenergic receptor kinase 1 (Homo sapiens) (UniProt P25098). As to the kind of experiment: GRK2 binders displacing RNA aptamer, biochemical, validation, human GRK2, bead flow cytometry (AID 488806;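 active = aptamer binding inhibition above 30%, about 3 SD of noise from non-fluorescent compounds; inactive = inhibition at or below 30%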). To be noted: bead-bound GRK2, FAM-aptamer displacement, at 10 µM, stronger effect = higher value.
The target in experiment [10] is Beta-2 adrenergic receptor (Homo sapiens) (UniProt P07550). As to the kind of experiment: agonist-induced loss of surface beta2AR – cell-based, FAP fluorogen, flow cytometry, validation set, pilot screen (AID 504459;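 active = percent response above 42, roughly 3 SD of non-fluorescent test compounds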;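 note: agonist-driven loss of surface beta2AR via internalization measured by FAP dye flow cytometry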). Conditions: Am2.2-beta2AR cells, at 10 µM, stronger effect = higher value.
In experiment [11] the target is AP-2 complex subunit beta (Homo sapiens) (UniProt P63010). As to the kind of experiment: beta-arrestin/AP2 interaction blockers – biochemical, validation set, GST-AP2 beads, flow cytometry, pilot screen (AID 504541;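 active = inhibition above 54%, about 3 SD of non-fluorescent compounds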;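 note: AP2 carries R879A mutation and is captured from E. coli lysate; bead-bound FITC arrestin peptide fluorescence measuring arrestin peptide binding to AP2; 0% = DMSO wells and 100% = excess unlabeled arrestin peptide control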). Conditions: FITC arrestin peptide, at 10 µM, stronger effect = higher value, AP2 beta2 appendage fragment, R879A mutant.
A short description of experiment [12]: cytosolic pH regulators acting via V-ATPase – S. cerevisiae, pHLuorin, HTS validation (AID 504600; in the data active = response above about 15%;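 note: plate controls were DMSO for no effect and reference compound for full effect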). Conditions: V-ATPase proton transport, at 10 µM, stronger effect = higher value.
The test system of experiment [13] is anti-desmoglein-3 scFv antibody binding to human DSG3. The experiment is described as follows: blockers of pathogenic pemphigus antibody–desmoglein-3 binding – biochemical, validation compound set, bead-based, flow cytometry, pilot screen (AID 588368;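 active = binding below the plate cutoff, the plate median minus 3 SD, with a reading above zero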;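 note: signal is the median channel fluorescence of bead-bound GFP antibody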). To be noted: Protein G beads, DSG3-Fc, scFv-GFP binding, at 10 µM, stronger effect = lower value.
Experiment [14] in a line: Nile Red efflux blockade in pump-expressing yeast – validation compound set, multiplex, phenotypic, pilot screen (AID 588506;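 active = efflux inhibition above 0.42, the validation set average plus 4 SD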;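 note: Nile Red retained in cells so higher fluorescence means more efflux inhibition; 0 = negative control wells and 1 = enniatin B 25 µM full block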). Conditions: S. cerevisiae pump-expressing triplex, Nile Red efflux flow cytometry; at 10 µM; stronger effect = higher value; the pumps come from Candida albicans.
The target of experiment [15] is ATP-binding cassette sub-family B member 6 (Homo sapiens) (UniProt Q9NP58). The experiment is described as follows: blockers of ABCB6-driven porphyrin uptake – K562-ABCB6 cells, flow cytometry, validation set, pilot screen (AID 588550;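 active = inhibition above the screen-wide mean plus 3 SD, about 51%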;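 note: 0% = DMSO wells and 100% = benzethonium chloride 70 µM positive control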). To be noted: K562-ABCB6 porphyrin accumulation, 1 h, at 10 µM, stronger effect = higher value.
The nature of experiment [16]: AML differentiation inducers, ER-HoxA9 marrow cells – cell-based, GFP/MAC1 double positive, flow cytometry, validation set, primary screen (AID 588685;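 active = differentiation response of at least 50%, scaled between solvent and reference control, from cells with both markers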;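 note: compound exposure lasts four days before antibody staining and flow analysis; 0% = DMSO wells and 100% = 5 µM fulvestrant positive control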). To be noted: stronger effect = higher value, normalized: vehicle 0, fulvestrant 100.

Sequence of Beta-2 adrenergic receptor (Homo sapiens) (P07550 whole entry, looked up): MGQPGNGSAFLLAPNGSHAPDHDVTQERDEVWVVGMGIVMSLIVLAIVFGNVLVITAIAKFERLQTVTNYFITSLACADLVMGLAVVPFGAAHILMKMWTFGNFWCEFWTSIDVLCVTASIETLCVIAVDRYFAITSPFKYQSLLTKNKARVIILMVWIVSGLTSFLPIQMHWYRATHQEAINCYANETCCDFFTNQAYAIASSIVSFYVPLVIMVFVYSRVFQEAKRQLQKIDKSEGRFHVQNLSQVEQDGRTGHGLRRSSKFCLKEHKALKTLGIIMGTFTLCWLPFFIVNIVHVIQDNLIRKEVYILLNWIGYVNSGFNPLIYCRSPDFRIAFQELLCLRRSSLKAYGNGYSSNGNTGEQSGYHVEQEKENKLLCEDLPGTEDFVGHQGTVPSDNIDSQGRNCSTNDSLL
Sequence of ATP-binding cassette sub-family B member 6 (Homo sapiens) (Q9NP58 whole entry, looked up): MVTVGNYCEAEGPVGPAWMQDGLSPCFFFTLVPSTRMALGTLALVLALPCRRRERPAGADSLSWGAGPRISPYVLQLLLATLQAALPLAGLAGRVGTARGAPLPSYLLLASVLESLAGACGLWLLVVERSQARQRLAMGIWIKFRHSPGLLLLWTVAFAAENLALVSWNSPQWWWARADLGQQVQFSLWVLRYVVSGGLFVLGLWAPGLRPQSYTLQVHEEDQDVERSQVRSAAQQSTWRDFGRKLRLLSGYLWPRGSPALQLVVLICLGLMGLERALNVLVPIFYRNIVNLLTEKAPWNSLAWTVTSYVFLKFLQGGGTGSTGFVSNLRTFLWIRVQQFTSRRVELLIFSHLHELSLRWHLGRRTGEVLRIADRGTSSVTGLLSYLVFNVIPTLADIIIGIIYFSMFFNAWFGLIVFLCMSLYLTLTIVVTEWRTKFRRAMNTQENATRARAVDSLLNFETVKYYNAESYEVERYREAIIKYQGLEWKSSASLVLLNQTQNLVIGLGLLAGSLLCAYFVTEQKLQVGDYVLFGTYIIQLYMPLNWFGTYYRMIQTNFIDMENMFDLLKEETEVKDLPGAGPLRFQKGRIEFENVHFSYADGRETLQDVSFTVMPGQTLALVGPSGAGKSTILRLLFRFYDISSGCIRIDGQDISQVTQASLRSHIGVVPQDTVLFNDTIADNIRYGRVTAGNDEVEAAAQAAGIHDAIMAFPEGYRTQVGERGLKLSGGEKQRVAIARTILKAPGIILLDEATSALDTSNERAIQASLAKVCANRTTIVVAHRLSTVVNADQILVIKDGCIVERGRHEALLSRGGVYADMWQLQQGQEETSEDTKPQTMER
Sequence of AP-2 complex subunit beta (Homo sapiens) (P63010 whole entry, looked up, the tested form may be a part, one chain of several): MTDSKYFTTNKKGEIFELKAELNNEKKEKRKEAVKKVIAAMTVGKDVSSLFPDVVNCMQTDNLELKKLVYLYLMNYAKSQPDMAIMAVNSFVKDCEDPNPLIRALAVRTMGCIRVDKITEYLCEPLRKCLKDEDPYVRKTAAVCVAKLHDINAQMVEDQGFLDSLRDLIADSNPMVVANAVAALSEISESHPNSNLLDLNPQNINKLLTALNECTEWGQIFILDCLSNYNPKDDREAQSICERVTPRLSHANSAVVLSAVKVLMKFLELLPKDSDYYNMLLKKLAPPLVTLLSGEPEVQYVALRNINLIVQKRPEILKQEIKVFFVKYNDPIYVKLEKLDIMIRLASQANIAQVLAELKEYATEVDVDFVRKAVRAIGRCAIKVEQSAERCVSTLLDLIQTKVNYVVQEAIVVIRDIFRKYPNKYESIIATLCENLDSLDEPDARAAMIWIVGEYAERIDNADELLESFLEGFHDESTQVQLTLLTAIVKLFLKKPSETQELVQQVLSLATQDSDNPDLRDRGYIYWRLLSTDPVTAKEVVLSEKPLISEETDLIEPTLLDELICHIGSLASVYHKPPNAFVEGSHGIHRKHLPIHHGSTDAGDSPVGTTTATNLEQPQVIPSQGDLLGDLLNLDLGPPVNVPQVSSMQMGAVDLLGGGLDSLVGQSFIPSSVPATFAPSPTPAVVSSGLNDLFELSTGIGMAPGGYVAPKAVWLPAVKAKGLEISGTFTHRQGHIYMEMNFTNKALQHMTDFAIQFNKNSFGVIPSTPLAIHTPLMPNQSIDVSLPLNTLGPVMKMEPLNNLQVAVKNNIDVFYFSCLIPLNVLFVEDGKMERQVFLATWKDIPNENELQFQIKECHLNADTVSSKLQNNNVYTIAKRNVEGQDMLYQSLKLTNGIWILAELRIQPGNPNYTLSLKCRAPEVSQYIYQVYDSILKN
Sequence of Integrin beta-1 (Homo sapiens) + Integrin alpha-4 (Homo sapiens) (P05556 whole entry, looked up): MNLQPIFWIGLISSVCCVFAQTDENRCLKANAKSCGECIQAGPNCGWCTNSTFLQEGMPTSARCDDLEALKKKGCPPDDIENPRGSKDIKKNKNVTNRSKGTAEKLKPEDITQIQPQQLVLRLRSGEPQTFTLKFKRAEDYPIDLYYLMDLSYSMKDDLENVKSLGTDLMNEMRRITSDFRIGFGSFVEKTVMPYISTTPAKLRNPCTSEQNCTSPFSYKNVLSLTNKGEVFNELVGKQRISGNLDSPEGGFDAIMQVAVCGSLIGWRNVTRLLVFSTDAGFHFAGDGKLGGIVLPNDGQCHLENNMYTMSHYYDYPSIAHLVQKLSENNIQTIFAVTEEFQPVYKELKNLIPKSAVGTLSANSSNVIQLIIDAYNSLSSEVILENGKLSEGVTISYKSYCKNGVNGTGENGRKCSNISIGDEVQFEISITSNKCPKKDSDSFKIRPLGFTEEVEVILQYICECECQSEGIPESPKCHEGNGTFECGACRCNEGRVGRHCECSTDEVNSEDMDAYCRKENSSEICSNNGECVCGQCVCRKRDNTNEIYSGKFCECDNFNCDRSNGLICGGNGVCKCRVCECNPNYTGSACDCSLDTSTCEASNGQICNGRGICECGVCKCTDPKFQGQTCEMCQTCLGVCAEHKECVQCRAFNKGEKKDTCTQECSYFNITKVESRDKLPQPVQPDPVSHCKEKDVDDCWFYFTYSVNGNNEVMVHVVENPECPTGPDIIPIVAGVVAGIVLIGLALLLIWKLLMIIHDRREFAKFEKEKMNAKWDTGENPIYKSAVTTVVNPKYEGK
Sequence of Integrin beta-1 (Homo sapiens) + Integrin alpha-4 (Homo sapiens) (P13612 whole entry, looked up): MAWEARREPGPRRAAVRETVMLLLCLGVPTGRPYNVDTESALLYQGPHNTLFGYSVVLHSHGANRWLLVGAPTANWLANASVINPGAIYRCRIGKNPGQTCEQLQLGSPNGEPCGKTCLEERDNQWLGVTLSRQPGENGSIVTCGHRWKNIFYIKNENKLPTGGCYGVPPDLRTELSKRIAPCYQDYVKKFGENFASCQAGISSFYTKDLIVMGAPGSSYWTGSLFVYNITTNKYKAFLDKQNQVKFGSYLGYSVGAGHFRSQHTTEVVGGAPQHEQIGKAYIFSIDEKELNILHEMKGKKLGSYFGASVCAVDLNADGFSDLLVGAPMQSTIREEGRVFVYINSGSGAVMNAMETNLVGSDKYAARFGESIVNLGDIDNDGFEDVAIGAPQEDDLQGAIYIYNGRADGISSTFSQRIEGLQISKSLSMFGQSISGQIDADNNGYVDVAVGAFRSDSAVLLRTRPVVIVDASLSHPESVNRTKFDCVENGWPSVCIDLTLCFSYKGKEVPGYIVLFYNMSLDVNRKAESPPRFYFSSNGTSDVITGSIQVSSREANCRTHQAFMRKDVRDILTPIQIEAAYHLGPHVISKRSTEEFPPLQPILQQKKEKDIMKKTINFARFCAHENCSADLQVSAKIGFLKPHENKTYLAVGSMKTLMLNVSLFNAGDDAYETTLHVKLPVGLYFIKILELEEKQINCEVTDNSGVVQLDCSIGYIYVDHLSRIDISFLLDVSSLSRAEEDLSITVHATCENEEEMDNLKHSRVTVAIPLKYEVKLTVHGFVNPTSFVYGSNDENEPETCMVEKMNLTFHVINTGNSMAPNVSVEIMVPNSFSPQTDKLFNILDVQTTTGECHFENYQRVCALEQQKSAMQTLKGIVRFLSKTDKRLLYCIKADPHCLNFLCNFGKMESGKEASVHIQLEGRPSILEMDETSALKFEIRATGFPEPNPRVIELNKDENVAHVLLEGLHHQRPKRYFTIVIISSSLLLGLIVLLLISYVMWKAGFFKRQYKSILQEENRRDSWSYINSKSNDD
Sequence of Beta-adrenergic receptor kinase 1 (Homo sapiens) (P25098 whole entry, looked up): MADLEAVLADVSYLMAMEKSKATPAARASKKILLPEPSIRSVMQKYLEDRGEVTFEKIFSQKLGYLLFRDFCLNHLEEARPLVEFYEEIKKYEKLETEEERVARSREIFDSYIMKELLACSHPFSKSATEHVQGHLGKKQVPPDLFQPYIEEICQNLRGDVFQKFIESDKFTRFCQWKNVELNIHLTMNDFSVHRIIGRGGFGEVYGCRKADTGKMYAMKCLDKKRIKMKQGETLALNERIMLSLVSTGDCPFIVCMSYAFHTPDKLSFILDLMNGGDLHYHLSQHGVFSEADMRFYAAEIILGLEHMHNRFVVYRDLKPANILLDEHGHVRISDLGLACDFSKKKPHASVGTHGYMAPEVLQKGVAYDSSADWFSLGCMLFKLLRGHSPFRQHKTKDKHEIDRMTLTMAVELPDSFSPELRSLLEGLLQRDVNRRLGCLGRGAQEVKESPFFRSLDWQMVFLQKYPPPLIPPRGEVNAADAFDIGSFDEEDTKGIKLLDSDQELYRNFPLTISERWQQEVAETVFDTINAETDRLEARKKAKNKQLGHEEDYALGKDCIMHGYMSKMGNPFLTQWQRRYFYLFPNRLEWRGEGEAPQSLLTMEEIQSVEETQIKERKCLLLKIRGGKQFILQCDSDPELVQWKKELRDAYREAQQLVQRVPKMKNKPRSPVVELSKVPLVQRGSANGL

For orientation: inhibition means the relative decrease from the control value, in per cent. As to `CCOc1ccc(C(=O)NCC2(c3ccccc3)CCOCC2)cc1`, the percent of DMSO control GFP in experiment [1] is 99.8% (inactive). Also, the results for the GFP response vs DMSO in experiment [2] and in experiment [4] were 97.7% (inactive) and 105% (inactive), respectively. Moreover, in experiment [3], the percent response of DMSO control was 108% (inactive). Moreover, the GFP response, % of DMSO in experiment [5] is 108% (inactive). For the same compound, the double positive events in experiment [6] was 63.3%. In addition, in experiment [6], the vesicle binding response is 172% (inactive). Moreover, the inhibition was -13.2% (inactive) in experiment [7], -4.75% (inactive) in experiment [11] and 11% (inactive) in experiment [15]. Also, the superoxide response (% of plate) in [8] was 95.9% (inactive). For the same compound, the aptamer binding inhibition in [9] is -4% (inactive). Also, the values for the response in experiment [10] and in experiment [12] were -2.34% (inactive) and -1% (inactive), respectively. Also, in [13], the binding (% of control) is 107% (inactive). Further, in [14], the efflux inhibition (fraction of control) was -0.11 (inactive). For the same compound, in experiment [16], the differentiation response was 10.1% (inactive).

Take `CCCCOc1ccc(CC(=O)NO)cc1`: the percent of DMSO control GFP in experiment [1] was 87.8% (inactive). For the same compound, the GFP response vs DMSO in experiment [2] was 113% (inactive); in experiment [4] it was 75.9% (inactive). For the same compound, the percent response of DMSO control in [3] was 106% (inactive). Further, in [5], the GFP response, % of DMSO was 75% (inactive). The double positive events in [6] came out at 48.1%. For the same compound, the vesicle binding response in experiment [6] is 214% (inactive). Also, the values for the inhibition in experiment [7], in [11] and in [15] were -3.24% (inactive), 3.29% (inactive) and 9% (inactive), respectively. The superoxide response (% of plate) in [8] is 121% (inactive). Further, in experiment [9], the aptamer binding inhibition was -2% (inactive). Also, the response in experiment [10] is -26.1% (inactive); in experiment [12], 1.03% (inactive). Besides, in experiment [13], the binding (% of control) was 104% (inactive). Besides, the efflux inhibition (fraction of control) in experiment [14] is 0.09 (inactive). Further, the differentiation response in [16] was 2.46% (inactive).

Consider `COc1ccc(C(=O)c2oc3ccc(Br)cc3c2NC(C)=O)cc1`, for which the percent of DMSO control GFP in experiment [1] was 90.9% (inactive). The GFP response vs DMSO is 122% (inactive) in [2] and 82% (inactive) in [4]. For the same compound, the percent response of DMSO control in [3] was 112% (inactive). The GFP response, % of DMSO in experiment [5] was 97.5% (inactive). Besides, the double positive events in experiment [6] came to 61.7%. The vesicle binding response in experiment [6] is 140% (inactive). For the same compound, the inhibition in experiment [7] is 4.52% (inactive); in experiment [11], 3.03% (inactive); in [15], 8% (inactive). In addition, the superoxide response (% of plate) in [8] was 104% (inactive). Besides, the aptamer binding inhibition in [9] is 1% (inactive). Besides, the response in experiment [10] is -11.6% (inactive); in [12], 3.34% (inactive). Moreover, the binding (% of control) in experiment [13] was 96.9% (inactive). Also, in experiment [14], the efflux inhibition (fraction of control) is -0.02 (inactive). For the same compound, the differentiation response in experiment [16] was -0.82% (inactive).

In the case of `Cc1ccc(C(=O)NCCNC(=O)c2ccccc2)cc1`, in experiment [1], the percent of DMSO control GFP is 92.8% (inactive). Moreover, the GFP response vs DMSO in [2] was 96.6% (inactive); in experiment [4], 98.3% (inactive). The percent response of DMSO control in [3] is 88% (inactive). For the same compound, the GFP response, % of DMSO in experiment [5] is 103% (inactive). This compound also registered a double positive events in experiment [6] of 69.2%. Also, the vesicle binding response in experiment [6] was 179% (inactive). The inhibition in experiment [7] is 13.4% (inactive); in experiment [11], -2.62% (inactive); in experiment [15] it was 4% (inactive). Further, the superoxide response (% of plate) in experiment [8] is 102% (inactive). Further, the aptamer binding inhibition in experiment [9] was 0% (inactive). The values for the response in [10] and in [12] were -20.1% (inactive) and -1.2% (inactive), respectively. In addition, the binding (% of control) in experiment [13] is 103% (inactive). Also, the efflux inhibition (fraction of control) in experiment [14] is -0.04 (inactive). Moreover, in [16], the differentiation response is -18.8% (inactive).

In the case of `COc1ccc([C@H]2[C@H](C(=O)OC(C)(C)C)N3N=Cc4ccccc4C3C23C(=O)c2ccccc2C3=O)cc1OC` (stereo not given in full), the percent of DMSO control GFP in [1] was 99.1% (inactive). Moreover, the GFP response vs DMSO in [2] was 106% (inactive); in experiment [4] it was 97.4% (inactive). Also, the percent response of DMSO control in [3] was 97.7% (inactive). Also, the GFP response, % of DMSO in [5] was 89.1% (inactive). This compound also registered a double positive events in experiment [6] of 49.9%. In experiment [6], the vesicle binding response was 39.2% (active). Besides, the inhibition is -45.5% (inactive) in [7], 61.9% (active) in experiment [11] and -27% (inactive) in [15]. Also, the superoxide response (% of plate) in experiment [8] was 103% (inactive). For the same compound, in experiment [9], the aptamer binding inhibition is -1% (inactive). Further, the response in [10] was 35.3% (inactive); in [12], -3.19% (inactive). Also, the binding (% of control) in [13] is 96.8% (inactive). Besides, the efflux inhibition (fraction of control) in experiment [14] was -0.06 (inactive). In experiment [16], the differentiation response was -13.6% (inactive).
